Growth data for seven compounds are collected here from PubChem BioAssay (NCI).

Among the test systems are NCI-H23 lung; NCI-H226 lung; NCI-H322M lung; HOP-62 NSCLC; NCI-H460 lung; HOP-92 NSCLC; NCI-H522 lung; A549/ATCC NSCLC; 786-0 renal; COLO 205 colon; DU-145 prostate; K-562 leukemia; MALME-3M melanoma; MDA-MB-231 breast; RXF 393 renal; SF-268 CNS; SF-295 CNS; SF-539 CNS; UACC-257 melanoma; M14 melanoma.
What all share (experiment): NCI-60 one-dose screen, 48 h (100 = growth as untreated, 0 = no growth, -100 = all killed)
Common to all, as to settings: 10 µM unless noted

About 83,000 compounds went through this panel and 20% of them were active in at least one assay; those are over-represented in the sample as a whole.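 Plates (96-well) were seeded with cells, treated with compound at one concentration, and incubated for 48 hours before percent growth was determined.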 Unmarked numbers belong to inactive results. Active and inactive are the calls of the source. Rule for the calls: active = growth percent below 10; inactive = the rest.

For the compound `COc1ccc(C2=Nc3c(N)ncnc3NC(c3cccc(Nc4ccnc5cc(C(F)(F)F)ccc45)c3)C2)cc1` (stereo not given), the growth in the experiment on NCI-H23 lung is 70.1%; with NCI-H226 lung it was 64.2%; in the experiment with NCI-H322M lung it was 81.3%; in the experiment with HOP-62 NSCLC it was 63.7%; in the experiment on NCI-H460 lung, 70.9%; in the experiment on HOP-92 NSCLC it was 31.4%. In addition, the growth is 69.6% in the experiment with NCI-H522 lung; 59.8% with A549/ATCC NSCLC; 59.4% with 786-0 renal; 62.4% with COLO 205 colon; 80.2% with DU-145 prostate; 15.5% in the experiment with K-562 leukemia. In addition, the growth with MALME-3M melanoma was 72.3%; with MDA-MB-231 breast, 46.3%; with RXF 393 renal it was 41%; in the experiment with SF-268 CNS it was 56.9%; with SF-295 CNS, 61.9%; in the experiment on SF-539 CNS, 70%. Besides, the results for the growth with UACC-257 melanoma and in the experiment on M14 melanoma were 74.9% and 66%, respectively.

Regarding `N#Cc1c(Nc2ccc(F)cc2)n[nH]c1-c1cccs1`, the growth with NCI-H23 lung was 85.2%; with NCI-H226 lung it was 88.9%; with NCI-H322M lung, 102%; in the experiment with HOP-62 NSCLC, 110%; with NCI-H460 lung, 107%; in the experiment on HOP-92 NSCLC it was 87.5%. Moreover, the growth was 97.1% in the experiment on NCI-H522 lung; 115% in the experiment on A549/ATCC NSCLC; 98.3% in the experiment on 786-0 renal; 128% in the experiment on COLO 205 colon; 113% in the experiment on DU-145 prostate; 99.2% with K-562 leukemia. Moreover, the growth in the experiment on MALME-3M melanoma was 108%; in the experiment on MDA-MB-231 breast it was 89.5%; in the experiment on RXF 393 renal, 112%; with SF-268 CNS, 98%; with SF-295 CNS, 97.7%; in the experiment with SF-539 CNS, 98.8%. The growth in the experiment on UACC-257 melanoma is 120%; in the experiment on M14 melanoma, 104%.

Consider `C[C@@H]1O[C@@H](O[C@@H]2C[C@H](c3ccc4c(c3O)C(=O)C3=C(C4=O)[C@@]4(O)C(=O)C[C@](C)(O)C[C@@]4(O)C=C3)O[C@H](C)[C@H]2O)C[C@H](O)[C@@H]1O`, for which the growth is 93.2% in the experiment with NCI-H23 lung; 101% in the experiment on NCI-H226 lung; 108% in the experiment on NCI-H322M lung; 107% in the experiment with HOP-62 NSCLC; 98.5% with NCI-H460 lung; 120% with HOP-92 NSCLC. Besides, the growth in the experiment with NCI-H522 lung was 82.8%; in the experiment with A549/ATCC NSCLC, 94.7%; in the experiment on 786-0 renal it was 101%; with COLO 205 colon, 96.9%; in the experiment with DU-145 prostate, 104%; with K-562 leukemia, 91.3%. For the same compound, the growth with MALME-3M melanoma was 90.7%; in the experiment on MDA-MB-231 breast, 102%; with RXF 393 renal it was 106%; in the experiment on SF-268 CNS, 91.1%; in the experiment on SF-295 CNS, 108%; with SF-539 CNS, 101%. Moreover, the values for the growth in the experiment on UACC-257 melanoma and in the experiment on M14 melanoma were 101% and 98.4%, respectively.

As for `COc1ccc(C(C)=O)cc1S(N)(=O)=O`, the growth was 98.2% in the experiment with NCI-H23 lung; 101% in the experiment on NCI-H226 lung; 97.1% in the experiment with NCI-H322M lung; 112% in the experiment on HOP-62 NSCLC; 104% with NCI-H460 lung; 92% in the experiment with HOP-92 NSCLC. Besides, the growth in the experiment on NCI-H522 lung is 75.6%; with A549/ATCC NSCLC, 88%; with 786-0 renal, 89.4%; in the experiment with COLO 205 colon, 115%; in the experiment with DU-145 prostate, 106%; in the experiment on K-562 leukemia, 104%. For the same compound, the growth in the experiment on MALME-3M melanoma was 99.3%; in the experiment with MDA-MB-231 breast, 103%; with RXF 393 renal it was 102%; in the experiment with SF-268 CNS, 101%; with SF-295 CNS it was 94.6%; in the experiment with SF-539 CNS, 104%. Further, the growth is 91.9% in the experiment with UACC-257 melanoma and 95% in the experiment on M14 melanoma.

Regarding `Cc1nc2sc(C(=O)Nc3ccc(Cl)cc3)c(N)c2cc1C(O)c1ccccc1` (stereo not given), the growth was 42.6% in the experiment on NCI-H23 lung; 57% in the experiment on NCI-H226 lung; 57.6% in the experiment with NCI-H322M lung; 45.1% with HOP-62 NSCLC; 17.4% in the experiment with NCI-H460 lung; 44.8% in the experiment on HOP-92 NSCLC. In addition, the growth with NCI-H522 lung was 33.2%; with A549/ATCC NSCLC, 42.1%; with 786-0 renal it was 46.5%; with COLO 205 colon, 29.6%; with DU-145 prostate it was 34.7%; with K-562 leukemia, 9.79% (active). The growth is 44.1% with MALME-3M melanoma; 52.2% in the experiment on MDA-MB-231 breast; 47.3% in the experiment with RXF 393 renal; 54.2% in the experiment on SF-268 CNS; 44.5% with SF-295 CNS; 37.7% with SF-539 CNS. The values for the growth with UACC-257 melanoma and in the experiment on M14 melanoma were 46.1% and 19.7%, respectively.

On to `Cc1cc(F)ccc1S(=O)(=O)Nc1cc(-c2c(O)ccc3ccccc23)c(O)c2ccccc12`, for which the growth in the experiment on NCI-H23 lung is 16.7%; in the experiment with NCI-H226 lung it was 47.3%; with NCI-H322M lung, 79%; with HOP-62 NSCLC, 80.1%; in the experiment on NCI-H460 lung it was 16.3%; in the experiment with HOP-92 NSCLC it was 19.1%. Besides, the growth was -36.2% (active) with NCI-H522 lung; 20.4% with A549/ATCC NSCLC; 76.2% with 786-0 renal; 14.3% in the experiment on COLO 205 colon; 41.7% in the experiment on DU-145 prostate; 14.8% in the experiment on K-562 leukemia. In addition, the growth was 15.3% with MALME-3M melanoma; 22.7% with MDA-MB-231 breast; 27.1% in the experiment with RXF 393 renal; 34.9% with SF-268 CNS; 41.8% in the experiment on SF-295 CNS; 6.5% (active) in the experiment on SF-539 CNS. The growth in the experiment on UACC-257 melanoma was 30.2%; in the experiment on M14 melanoma, 18.2%.

As for `Cc1[nH]c(C(=O)Nc2cccc(OC3CCNCC3)c2)c(Cl)c1Cl`, the growth in the experiment with NCI-H23 lung was 75.3%; with NCI-H226 lung it was 91.4%; with NCI-H322M lung, 84.8%; in the experiment with HOP-62 NSCLC it was 86.9%; in the experiment on NCI-H460 lung it was 77%; in the experiment with HOP-92 NSCLC it was 22.9%. Further, the growth with NCI-H522 lung is 99.2%; in the experiment on A549/ATCC NSCLC it was 68.6%; in the experiment on 786-0 renal it was 63.8%; with COLO 205 colon, -35.3% (active); with DU-145 prostate, 88%; in the experiment on K-562 leukemia, 0.0646% (active). In addition, the growth was 27.2% with MALME-3M melanoma; 50.7% in the experiment on MDA-MB-231 breast; 40.9% with RXF 393 renal; 74.5% in the experiment with SF-268 CNS; 58.7% in the experiment on SF-295 CNS; 71.5% in the experiment with SF-539 CNS. The growth was 17.7% in the experiment with UACC-257 melanoma and -12.4% (active) in the experiment with M14 melanoma.
